Measured values taken from PubChem BioAssay AID1159580 (chemical genetic matrix, 2015).
Out of some 5,500 compounds screened, about 2,000 (36%) were called active. Inconclusive results (about 18%) are left out. Rule as the data show it: active = normalized growth mostly below about 0.91 (no sharp cut-off); inconclusive = no clear call, values can overlap the other calls; inactive = mostly above about 0.92. This is one part of the list.

Experiment: chemical genetic growth profiling, strain panel (AID 1159580);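 also: tested at 20 µM; growth read once vehicle control cultures reached saturation at 30 °C; 1 = growth at the plate median or of vehicle wells; lower values mean less growth of the strain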
Details: growth OD

Measured: normalized growth

CCOP(=S)(OCC)SCn1c(=O)oc2cc(Cl)ccc21
active: S. cerevisiae deletion strains, locus YLR262C, strain YPT6 (second series), active compounds read low 0.8 | S. cerevisiae deletion strains, locus YNL071W, strain lat1, active compounds read low 0.91
inactive: S. cerevisiae deletion strains, locus YJR043C, strain POL32, active compounds read low 1.01 | S. cerevisiae deletion strains, locus YJR075W, strain HOC1, active compounds read low 0.995 | S. cerevisiae deletion strains, locus YKL009W, strain mrt4, active compounds read low 0.98 | S. cerevisiae deletion strains, locus YKL068W, active compounds read low 1 | S. cerevisiae deletion strains, locus YKL085W, strain MDH1 (second series), active compounds read low 0.989 | S. cerevisiae deletion strains, locus YKL085W, strain MDH1, active compounds read low 0.989 | S. cerevisiae deletion strains, locus YKL160W, strain elf1, active compounds read low 0.968 | S. cerevisiae deletion strains, locus YKL190W, strain CNB1, active compounds read low 1.01 | S. cerevisiae deletion strains, locus YKR001C, strain vps1, active compounds read low 0.982 | S. cerevisiae deletion strains, locus YKR026C, strain gcn3, active compounds read low 0.947 | S. cerevisiae deletion strains, locus YKR091W, strain srl3, active compounds read low 0.963 | S. cerevisiae deletion strains, locus YLL001W, strain dnm1, active compounds read low 0.967 | S. cerevisiae deletion strains, locus YLL026W, active compounds read low 0.954 | S. cerevisiae deletion strains, locus YLL041C, strain sdh2, active compounds read low 0.954 | S. cerevisiae deletion strains, locus YLR027C, strain aat2, active compounds read low 0.954 | S. cerevisiae deletion strains, locus YLR039C, strain RIC1, active compounds read low 0.97 | S. cerevisiae deletion strains, locus YLR058C, strain SHM2, active compounds read low 1 | S. cerevisiae deletion strains, locus YLR102C, strain apc9, active compounds read low 0.995 | S. cerevisiae deletion strains, locus YLR221C, strain rsa3, active compounds read low 0.964 | S. cerevisiae deletion strains, locus YLR258W, strain gsy2, active compounds read low 0.93 | S. cerevisiae deletion strains, locus YLR262C, strain YPT6, active compounds read low 0.969 | S. cerevisiae deletion strains, locus YLR268W, strain sec22, active compounds read low 0.987 | S. cerevisiae deletion strains, locus YLR320W, strain mms22, active compounds read low 0.942 | S. cerevisiae deletion strains, locus YLR330W, strain CHS5, active compounds read low 0.985 | S. cerevisiae deletion strains, locus YLR342W, strain FKS1 (second series), active compounds read low 1.05 | S. cerevisiae deletion strains, locus YLR342W, strain FKS1, active compounds read low 0.93 | S. cerevisiae deletion strains, locus YLR357W, strain rsc2, active compounds read low 0.949 | S. cerevisiae deletion strains, locus YLR370C, strain arc18, active compounds read low 0.962 | S. cerevisiae deletion strains, locus YLR371W, strain rom2, active compounds read low 1 | S. cerevisiae deletion strains, locus YLR384C, strain iki3, active compounds read low 0.971 | S. cerevisiae deletion strains, locus YLR418C, strain cdc73, active compounds read low 0.97 | S. cerevisiae deletion strains, locus YML016C, strain PPZ1, active compounds read low 0.996 | S. cerevisiae deletion strains, locus YML032C, strain rad52, active compounds read low 0.998 | S. cerevisiae deletion strains, locus YML120C, strain ndi1, active compounds read low 0.965 | S. cerevisiae deletion strains, locus YML124C, strain tub3, active compounds read low 0.991 | S. cerevisiae deletion strains, locus YMR058W, strain fet3, active compounds read low 0.966 | S. cerevisiae deletion strains, locus YMR078C, strain ctf18, active compounds read low 0.989 | S. cerevisiae deletion strains, locus YMR125W, strain sto1, active compounds read low 0.961 | S. cerevisiae deletion strains, locus YMR129W, active compounds read low 0.949 | S. cerevisiae deletion strains, locus YMR205C, strain PFK2, active compounds read low 0.895 | S. cerevisiae deletion strains, locus YMR223W, strain ubp8, active compounds read low 0.998 | S. cerevisiae deletion strains, locus YMR231W, strain pep5, active compounds read low 0.973 | S. cerevisiae deletion strains, locus YMR263W, strain SAP30, active compounds read low 1 | S. cerevisiae deletion strains, locus YMR307W, strain GAS1, active compounds read low 1.03 | S. cerevisiae deletion strains, locus YNL067W, strain RPL9B, active compounds read low 0.993 | S. cerevisiae deletion strains, locus YNL128W, strain TEP1, active compounds read low 0.989 | S. cerevisiae deletion strains, locus YNL153C, strain GIM3, active compounds read low 0.994 | S. cerevisiae deletion strains, locus YNL209W, strain ssb2, active compounds read low 0.983 | S. cerevisiae deletion strains, locus YNL233W, strain BNI4, active compounds read low 0.995 | S. cerevisiae deletion strains, locus YNL248C, strain rpa49, active compounds read low 0.966 | S. cerevisiae deletion strains, locus YNL250W, strain rad50, active compounds read low 0.993 | S. cerevisiae deletion strains, locus YNL271C, strain bni1, active compounds read low 0.992 | S. cerevisiae deletion strains, locus YNL298W, strain CLA4, active compounds read low 0.997 | S. cerevisiae deletion strains, locus YNL307C, strain MCK1, active compounds read low 0.991 | S. cerevisiae deletion strains, locus YNL322C, strain KRE1 (second series), active compounds read low 0.958 | S. cerevisiae deletion strains, locus YNL322C, strain KRE1, active compounds read low 1 | S. cerevisiae deletion strains, locus YNR049C, strain mso1, active compounds read low 0.961 | S. cerevisiae deletion strains, locus YNR052C, strain pop2, active compounds read low 0.992 | S. cerevisiae deletion strains, locus YOL006C, strain TOP1, active compounds read low 0.981 | S. cerevisiae deletion strains, locus YOL012C, strain htz1 1.68 | S. cerevisiae deletion strains, locus YOL147C, strain pex11, active compounds read low 0.996 | S. cerevisiae deletion strains, locus YOR001W, strain rrp6, active compounds read low 0.969 | S. cerevisiae deletion strains, locus YOR061W, strain CKA2, active compounds read low 0.985 | S. cerevisiae deletion strains, locus YOR069W, strain VPS5, active compounds read low 1 | S. cerevisiae deletion strains, locus YOR070C, strain gyp1, active compounds read low 0.961 | S. cerevisiae deletion strains, locus YOR080W, strain dia2, active compounds read low 0.961 | S. cerevisiae deletion strains, locus YOR083W, strain WHI5, active compounds read low 0.961 | S. cerevisiae deletion strains, locus YOR106W, strain vam3, active compounds read low 0.963 | S. cerevisiae deletion strains, locus YOR136W, strain idh2, active compounds read low 0.999 | S. cerevisiae deletion strains, locus YOR144C, strain elg1, active compounds read low 0.982 | S. cerevisiae deletion strains, locus YOR184W, strain ser1, active compounds read low 0.978 | S. cerevisiae deletion strains, locus YOR265W, strain rbl2, active compounds read low 0.952 | S. cerevisiae deletion strains, locus YOR270C, strain vph1, active compounds read low 0.963 | S. cerevisiae deletion strains, locus YOR290C, strain snf2, active compounds read low 0.963 | S. cerevisiae deletion strains, locus YOR316C, strain cot1, active compounds read low 0.991 | S. cerevisiae deletion strains, locus YPL051W, strain arl3, active compounds read low 0.953 | S. cerevisiae deletion strains, locus YPL055C, strain LGE1, active compounds read low 0.981 | S. cerevisiae deletion strains, locus YPL078C, strain atp4, active compounds read low 0.962 | S. cerevisiae deletion strains, locus YPL106C, strain sse1, active compounds read low 0.994 | S. cerevisiae deletion strains, locus YPL240C, strain hsp82, active compounds read low 0.948 | S. cerevisiae deletion strains, locus YPL241C, strain CIN2, active compounds read low 0.994 | S. cerevisiae deletion strains, locus YPR119W, strain clb2, active compounds read low 0.99 | S. cerevisiae deletion strains, locus YPR141C, strain kar3, active compounds read low 0.993 | S. cerevisiae deletion strains, locus YPR163C, strain tif3, active compounds read low 0.993 | S. cerevisiae deletion strains, locus YPR167C, strain met16, active compounds read low 0.984 | S. cerevisiae deletion strains, strain wtn01, active compounds read low 0.99 | S. cerevisiae strains, strain wild type, active compounds read low 0.993
